Experimental findings from PubChem BioAssay (Tox21) are described below.

A number with no mark means an inactive call. Results filed as inconclusive are left out. Calls of active or inactive are those of the source. Unless noted, calls follow the shape of the dose curve; as a rule, active = well fitted curve in the direction sought with a large enough effect in the repeat runs; inconclusive = weak or mixed curves; inactive = no such curve, though single readings can be large; an effect the other way counts as inactive or inconclusive.

The nature of assay [1]: qHTS assay for small molecules that induce genotoxicity in human embryonic kidney cells expressing luciferase-tagged ATAD5 (AID 651632). Also: nearly all actives have a fitted effect of over 15% in size. Also: potency is read from the fitted curve at half-maximal effect. The method, boiled down: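 Luminescent reporter readout, HEK293T ATAD5-luc line: 16 hr drug exposure (37C, 5% CO2) followed by Amplite, 30 min RT.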
Assay [2] in a line: qHTS assay for small molecule agonists of the p53 signaling pathway - cell viability (AID 651633; calls by dose curve;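 also: p53RE-bla HCT reporter cells with a stable beta-lactamase p53 reporter; series mostly up to about 83 µM; nearly all actives have a fitted effect of over 30% in size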). The method, boiled down:
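p53RE-bla cells were treated with compound for 16 hours at 37 C. Cytotoxicity was then measured as CellTiter-Glo luminescence after 30 min at room temperature.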
In general terms: Quantitative high-throughput screening tests each substance at several concentrations.

Assay [3] is described as follows: qHTS assay for small molecules that induce genotoxicity in human embryonic kidney cells expressing luciferase-tagged ATAD5 - cell viability (AID 651634; calls by dose curve; also: nearly all actives have a fitted effect of over 25% in size). The method, boiled down: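 Viability read: CellTiter-Fluor fluorescence, 30 min at 37C. Cells: HEK293T, luciferase-tagged ATAD5. Exposure: 15.5 hr, 37C, 5% CO2, compound or DMSO vehicle.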
Assay [4] is described as follows: qHTS assay for small molecule disruptors of the mitochondrial membrane potential (AID 720635). Also: potency is read from the fitted curve at half-maximal effect. The method, boiled down: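 HepG2 cells exposed to compound 1 hr at 37C, then Mito-MPS dye 30 min. Ratio read of aggregate (540/590 nm) versus monomer (490/535 nm) fluorescence.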
Assay [5] in a line: qHTS assay to test for compound auto fluorescence at 590 nm (red) in HepG2 cells (AID 720674). The method, boiled down:
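HepG2 cells, 2,000 per well in MEM with 10% FBS, attached overnight at 37 C, then got 23 nL compound or DMSO. After 1 hr at 37 C, 5% CO2, red fluorescence was read at 540/590 nm against Rose Bengal sodium as reference.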

The nature of assay [6]: qHTS assay to test for compound auto fluorescence at 535 nm (green) in HepG2 cells (AID 720675).
Assay [7] can be described thus: qHTS assay to test for compound auto fluorescence at 460 nm (blue) in HEK293 cells (AID 720678). Summed up: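 Triamterene serves as the blue fluorophore standard. Compound signal at 405/460 nm is read in HEK293 wells (2,000 cells, 10% dialyzed FBS) after overnight treatment at 37C.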
A short description of assay [8]: qHTS assay to test for compound auto fluorescence at 590 nm (red) in HEK293 cells (AID 720679). Summed up: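 We plated HEK293 cells in 10% dialyzed FBS medium, let them adhere for 4-5 hr, then added 23 nL compound. Overnight at 37C and 5% CO2 preceded fluorescence measurement at 540/590nm.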
Assay [9] can be described thus: qHTS assay for small molecule disruptors of the mitochondrial membrane potential - cell viability (AID 720634; calls by dose curve; also: nearly all actives have a fitted effect of over 20% in size; also: potency is read from the fitted curve at half-maximal effect). Summed up: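 HepG2, 1 hr compound, 37 C. ATP luminescence via CellTiter-Glo, 30 min RT, same well as m-MPI.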
% is scaled to controls: 0 for no effect and ±100 for the full control effect.

Regarding `O=C(c1ccc(O)cc1)c1ccc(Cl)cc1`, the Potency entry in assay [1], in assay [2], in [3] and in assay [7] was “inactive” each time. Also, the Potency in assay [4] is 15.7 µM (active). In addition, the outcome in [5], in assay [6] and in [8] was inactive.
As to `CCCCCCCCCCOS(=O)(=O)O`, the Potency result in [1], in assay [2], in assay [3], in assay [9] and in [7] was “inactive” each time. For the same compound, the compound was called inactive in assay [5], in assay [6] and in [8].
`C=CCOC(=O)/C=C\C(=O)OCC=C`: the Potency result in [1], in assay [2], in assay [3], in assay [4] and in assay [7] was “inactive” throughout. Besides, the compound was classed as inactive in assay [5], in assay [6] and in [8].
Turning to `C=CC(=O)NCOCC(C)C`, the Potency entry in assay [1], in [2], in assay [3], in assay [4] and in [7] was “inactive” throughout. Further, the compound was classed as inactive in assay [5], in [6] and in [8].
As to `Brc1cc(-c2ccc(Br)c(Br)c2Br)cc(Br)c1Br`, the Potency result in [1], in assay [2], in assay [3], in assay [9] and in assay [7] was “inactive” in each case. In addition, the compound was classed as inactive in assay [5], in assay [6] and in assay [8].
For the compound `CC1=CC(O)CC(C)(C)C1` (stereo not drawn), the Potency result in [1], in assay [2], in assay [3], in [9] and in assay [7] was “inactive” throughout. Also, the outcome in assay [5], in assay [6] and in assay [8] was inactive.
In the case of `CCC1(C)CC(=O)NC1=O` (stereo not drawn), the Potency entry in [1], in assay [2], in assay [3], in assay [9] and in [7] was “inactive” in each case. Further, the compound was classed as inactive in [5], in assay [6] and in assay [8].
On to `CN(C)C(=O)Nc1ccc(Oc2ccc(Cl)cc2)cc1`, for which the Potency entry in assay [1], in [2], in [3], in assay [9] and in assay [7] was “inactive” in each case. The result in [5], in [6] and in [8] was inactive.
Take `NC(=O)Cn1c(=O)cc(CCN2CCN(c3nccc4sccc34)CC2)c2ccc(F)cc21`: the Potency entry in [1], in assay [2], in assay [3] and in assay [7] was “inactive” each time. In addition, the outcome in [5], in assay [6] and in assay [8] was inactive.
As to `CC(N)CN` (stereo not drawn), the Potency result in assay [1], in assay [2], in assay [3] and in [7] was “inactive” throughout. Besides, the call in assay [5], in [6] and in assay [8] was inactive.
Regarding `CC(Cl)C(Cl)Cl` (stereo not drawn), the Potency entry in assay [1], in assay [2], in assay [3] and in [7] was “inactive” each time. Besides, the compound was classed as inactive in assay [5], in assay [6] and in [8].
Consider `Oc1cc(O)c(Cl)cc1Cl`, for which the Potency entry in assay [1], in assay [2], in assay [3] and in assay [7] was “inactive” each time. For the same compound, in assay [4], the Potency is 7.03 µM (active). Further, the result in [5], in assay [6] and in assay [8] was inactive.
For the compound `C[C@@H]1C[C@H]2[C@@H]3CCC4=CC(=O)C=C[C@]4(C)[C@@]3(F)[C@@H](O)C[C@]2(C)[C@@]1(O)C(=O)CO`, the Potency result in assay [1], in assay [2], in [3] and in assay [7] was “inactive” in each case. Further, the outcome in assay [5], in assay [6] and in assay [8] was inactive.
On to `CC(=O)[C@H]1CC[C@H]2[C@@H]3C=CC4=CC(=O)CC[C@@]4(C)[C@@H]3CC[C@]12C`, for which the Potency result in assay [1], in [2], in assay [3] and in assay [9] was “inactive” throughout. In addition, in [5], the fluorescence, relative to Rose Bengal was -0.279% [at 18.6 µM]. For the same compound, the fluorescence, % of fluorescein control in assay [6] is -0.0643% [at 18.6 µM]. In assay [7], the fluorescence, % of triamterene is -0.137% [at 18.6 µM]. Further, the fluorescence, % of fluorescent control in assay [8] was -0.3% [at 18.6 µM].
For the compound `CCCCC(CC)C(=O)OCCOCCOCCOCCOC(=O)C(CC)CCCC` (stereo not drawn), the Potency result in [1], in assay [2], in assay [3], in [9] and in assay [7] was “inactive” throughout. Moreover, the result in assay [5], in [6] and in [8] was inactive.
As for `OC/C(Br)=C(\Br)CO`, the Potency entry in assay [1], in assay [2], in [3], in assay [9] and in assay [7] was “inactive” throughout. For the same compound, the compound was classed as inactive in assay [5], in assay [6] and in assay [8].
Turning to `Cc1cc(C(=C2C=CC(=Nc3ccc(S(=O)(=O)O)cc3S(=O)(=O)O)C=C2)c2ccc(Nc3ccc(S(=O)(=O)O)cc3)cc2)ccc1N`, the Potency result in assay [1], in assay [2], in assay [3], in [9] and in assay [7] was “inactive” throughout. Besides, the outcome in assay [5], in assay [6] and in assay [8] was inactive.
As to `N#C/C(=C1/SC[C@@H](c2ccc(Cl)cc2Cl)S1)n1ccnc1`, the Potency result in [1], in assay [2], in assay [3] and in assay [7] was “inactive” throughout. For the same compound, the Potency in [4] is 26.6 µM (active). Moreover, the result in assay [5], in [6] and in [8] was inactive.
For the compound `O=C(N[C@@H](c1ccccc1)[C@@H]1CCCCN1)c1cccc(C(F)(F)F)c1Cl`, the Potency entry in assay [1], in assay [2], in assay [3] and in assay [9] was “inactive” throughout. Besides, the result in assay [5], in assay [6] and in assay [8] was inactive.
For the compound `COCCOC(=O)C1=C(C)NC(C)=C(C(=O)OC/C=C/c2ccccc2)C1c1cccc([N+](=O)[O-])c1` (stereo not drawn), the Potency result in assay [1], in assay [3] and in [7] was “inactive” each time. In addition, the Potency was 9.44 µM (active) in assay [9] and 10.6 µM (active) in assay [4]. The compound was called inactive in assay [5] and in assay [8].
For `O=C(N/N=C/c1ccc([N+](=O)[O-])o1)c1ccc(O)cc1`, the Potency entry in assay [1] and in [2] was “inactive” in each case. Besides, in assay [4], the Potency is 1.27 µM (active). The fluorescence, relative to Rose Bengal in [5] is -0.334% [at 18.6 µM]. Also, the fluorescence, % of fluorescein control in [6] was -0.0853% [at 18.6 µM]. Further, in [7], the fluorescence, % of triamterene was 0.159% [at 18.6 µM]. Moreover, the fluorescence, % of fluorescent control in assay [8] was 0.101% [at 18.6 µM].
For the compound `NC(=O)N(O)[C@@H]1COc2cc(OCc3ccccc3)ccc21`, the Potency in assay [1] was 1.54 µM (active). Moreover, the Potency entry in assay [3], in [9] and in assay [7] was “inactive” each time. Also, the compound was classed as inactive in assay [5], in [6] and in [8].
Regarding `CCCCCCOC(=O)CCCCCCCC(=O)OCCCCCC`, the Potency result in [1], in assay [3], in assay [9] and in assay [7] was “inactive” in each case. The compound was called inactive in [5], in assay [6] and in assay [8].
For `COCc1c(C(C)C)nc(C(C)C)c(/C=C/[C@@H](O)C[C@@H](O)CC(=O)O)c1-c1ccc(F)cc1`, the Potency result in assay [1], in [2], in assay [3] and in [7] was “inactive” in each case. The outcome in [5] and in [8] was inactive.
With `CCCC1C(CC)=CC(CC)=CN1c1ccccc1` (stereo not drawn), the Potency entry in assay [1], in assay [3] and in [7] was “inactive” each time. In addition, in assay [4], the Potency is 54.5 µM (active). Also, the outcome in assay [5], in [6] and in assay [8] was inactive.
